# Data as given in PMC5540273 (PLoS ONE, 2017).
# pKd: −log10 of the molar value.
# Columns and labels:
# MRCKB = test system: T1, MRCKB
# T1 construct: gene CDC42BPB
# NIK = test system: T2, NIK
# T2 construct: gene MAP3K14
# NIM1 = test system: T3, NIM1
# T3 construct: gene MGC42105
# OSR1 = test system: T4, OSR1
# T4 construct: gene OXSR1
# 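Also: kd values determined as follow-up on hits from a single-replicate KINOMEscan panel screen.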
smiles,measurement,setting,value
C[C@@H]1CCN(C(=O)CO)C[C@@H]1N(C)c1ncnc2[nH]ccc12,pKd,MRCKB,< 5.00
same,pKd,NLK,< 5.00
O=C(Nc1n[nH]c2nc(-c3ccco3)c(Br)cc12)c1ccc(CN2CCCC2)cc1.O=C(O)[C@H](O)[C@@H](O)C(=O)O [SB-742352],pKd,MYLK2,6.92
same,pKd,MYLK,5.89
Nc1nc(-c2cccnc2)c(-c2ccnc3ccccc23)s1 [GW684083],pKd,MYLK4,6.31
CN1c2ccc(-c3ccc(C(=O)NCCO)cc3)cc2-c2[nH]ncc2S1(=O)=O,pKd,MYLK,6.32
COC(=O)c1c(-c2ccccc2)c2cc(Cl)ccc2c(=O)n1Cc1ccc(S(C)(=O)=O)cc1,pKd,NEK2,< 5.00
CNc1nccc(-c2c(-c3ccc(F)cc3)ncn2CCCN2CCOCC2)n1 [SB-222516],pKd,NEK5,< 5.00
same,pKd,PAK2,< 5.00
CS(=O)(=O)CCNCc1ccc(-c2ccc3ncnc(Nc4ccc(OCc5ccccc5)c(Cl)c4)c3c2)o1.Cl [GW574783],pKd,NIK,< 5.00
CC(=O)Nc1n[nH]c2ncc(-c3ccccc3)cc12 [SB-548492],pKd,NIM1,< 5.00
CNc1nccc(-c2c(-c3ccc(F)cc3)ncn2C2CCN(C)CC2)n1 [SB-222903],pKd,NLK,6.89
CCCc1ccc(S(=O)(=O)NC2CCN(c3ccnc(Nc4ccc(OC)cc4)n3)C2)cc1 (centres unmarked) [GSK1379737],pKd,OSR1,< 5.00
same,pKd,PAK3,< 5.00
Oc1ccc2ncnc(Nc3ccc(OCc4ccccc4)cc3)c2c1 [GI262866],pKd,PAK3,< 5.00
Cc1ccc(C)c(NC(=O)NCCNc2ccnc(Nc3ccc(F)cc3)n2)c1 [GSK1379878],pKd,PAK6,< 5.00
c1ccc(-c2ccc3c(-c4ccnc(Nc5ccc6c(c5)OCCO6)n4)cnn3n2)cc1 [GW818941],pKd,PAK6,< 5.00
Cl.Cn1ccc(-c2cccc(Nc3ccnc4cc(-c5nccs5)ccc34)c2)n1 [GW525701],pKd,PAK7,< 5.00
CSc1nn2c(=O)cc(N3CCOCC3)nc2n1Cc1cccc(Cl)c1Cl [GSK2347225],pKd,PIK3C2B,6.44
same,pKd,PIK3CB,9.10
CC(C)(C)c1ccc(-n2cnc3c(N)ncnc32)cc1 [SKF-97263],pKd,PIK3C2B,5.08
same,pKd,PIK3CA,< 5.00
O=c1cc(N2CCOCC2)nc2n(Cc3cccc(Cl)c3)ccn12 [GSK2296823],pKd,PIK3CB,7.82
